Anthrax LF inh2 = anthrax lethal factor protease inhibition; multiplex microsphere protease cleavage assay, LF; AID 588501; inhibition, % at 10 µM; 360,000 tested, 0.12% active; P15917; further: plate controls were buffer without enzyme for full effect and enzyme alone for no effect
MazF activator = activators of E. coli MazEF toxin-antitoxin RNase; activation, % at 20 µM; AID 504720; FAM/BHQ RNA-DNA oligo cleavage fluorescence, 5 h; 350,000 tested, 0.32% active; P0AE70; in the data active means activation above about 50%
Target sequence (P0AE70 whole entry, looked up): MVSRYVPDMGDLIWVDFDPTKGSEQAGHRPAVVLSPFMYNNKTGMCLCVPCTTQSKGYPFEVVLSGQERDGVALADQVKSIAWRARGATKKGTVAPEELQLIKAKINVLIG
BoNT F protease = blocks Botulinum neurotoxin F light chain protease | Multiplex microsphere protease cleavage assay, flow cytometry | inhibition, % at 10 µM | 360,000 tested, 0.22% active | AID 588497; in the data active means inhibition above about 35%, passing the limit was not always enough; inconclusive means no clear call, values can overlap the other calls; further: plate controls were buffer without enzyme for full effect and enzyme alone for no effect
Autofluor counter = counter-screen for toxin protease inhibitors: compound fluorescence. compound autofluorescence counterscreen, microsphere flow cytometry; stronger effect = higher value. fluorescence intensity (test concentration not listed). 360,000 tested, 3.1% active. AID 624483; in the data active means fluorescence intensity above about 16000; inconclusive means no clear call, values can overlap the other calls
BoNT A protease = blocks Botulinum neurotoxin A light chain protease | inhibition, % at 10 µM | multiplex microsphere protease substrate cleavage, flow cytometry | 360,000 tested, 0.17% active; further: plate controls were buffer without enzyme for full effect and enzyme alone for no effect
Numbers without * were called inactive; ? = inconclusive; / = not tested or not shown. Most compounds without a hit are left out; they make up all but 3.6% or so of the library. Unless noted, no stated cut-off is given here; in the data, active means inhibition above about 30%; inconclusive means no clear call, values can overlap the other calls; inactive means below that.

SMILES	Anthrax LF inh2	MazF activator	BoNT F protease	Autofluor counter	BoNT A protease
COc1ccc2c(c1OC)C(=O)OC2CC(=O)c1ccc2c(c1)OCO2 (stereo not given)	2.1	3.3	2.0	16170*	?
CCOC(=O)Cn1c(=O)sc2ccccc21	0.3	5.9	0.6	23284*	1.1
CN1C(=O)S/C(=C\c2ccccc2OCc2ccc(C(=O)O)cc2)C1=O	0.8	10.5	3.2	2193	0.4
O=C(NCC(=O)N1CCN(S(=O)(=O)c2ccc3c(c2)OCCO3)CC1)c1ccccc1Cl	-3.9	1.8	0.9	6259	0.5
Cc1oc(C)c(C(=O)O)c1COc1ccc(C(=O)O)cc1	3.8	-4.0	10.8	4816	-0.5
COc1cccc(-n2nnc3c(=O)n(Cc4ccccc4F)cnc32)c1	-0.4	19.7	-4.6	21710*	-2.8
COc1ccc(C(=O)Nc2ccc3nc(C)c(C)nc3c2)cc1	10.9	14.9	6.2	3841	-0.5
COc1ccc2c(C)cc(SCc3c(C)noc3C)nc2c1	-2.2	-10.8	2.2	22377*	4.0
CC(=O)c1cccc(N(CC(=O)N2CCCC2)S(C)(=O)=O)c1	-4.2	4.6	6.7	7490	0.4
Cc1ccc(-c2nn(CC(=O)NN3CCOCC3)c(=O)c3ccccc23)cc1	-0.6	-2.1	-2.1	5276	0.2
Cn1ncc(Cl)c1C(=O)N1CCc2ccccc21	0.5	-8.1	3.3	10470	1.3
COc1ccccc1N1CC(C(=O)OCC(=O)c2ccc(F)cc2)CC1=O (stereo not given)	-6.3	-6.9	-1.1	23806*	-0.2
COc1cc(C(=O)N/C(=C\c2cn(S(=O)(=O)N(C)C)c3ccccc23)C(=O)N2CCCC2)cc(OC)c1OC	1.8	1.9	3.5	4056	1.9
Fc1ccc(-c2nc3c4ccccc4ccn3c2Cc2cccc(Cl)c2)cc1	-12.7	/	-10.7	7128	0.7
CCCCOC(=O)Nc1cc(OC)c(Cl)cc1OC	-2.4	0.6	0.1	23042*	1.2
COc1ccccc1NC(=O)N1CCN(c2cc(-c3ccccc3)nc3ncnn23)CC1	-1.3	2.4	0.5	22826*	?
Fc1ccccc1Nc1ncnc2c1nnn2Cc1ccccc1	1.2	-4.3	4.1	3623	-1.7
COc1ccc(OC)c(C2C(C#N)=C(N)Oc3c2c(C)nn3-c2cccc(Cl)c2)c1 (stereo not given)	-0.2	-5.5	3.8	20225*	?
O=[N+]([O-])c1ccccc1S(=O)NCc1c(Cl)cccc1Cl (stereo not given)	-11.3	/	3.3	5997	-0.8
CCCSc1nc2c(c(=O)[nH]c(=O)n2C)n1Cc1ccccc1	11.6	-21.1	-3.2	4071	-3.0
COc1cc(/C=C(\C#N)c2nc3ccccc3[nH]2)ccc1OC(=O)c1ccco1	-0.8	56.5*	2.8	2624	0.9
Cc1cccc(C)c1NC(=O)CSc1nnc(-c2ccco2)n1N	0.4	-1.4	0.2	21789*	1.2
Cc1ccc(C(=O)CCC2CCCCC2=O)cc1 (stereo not given)	-0.1	0.0	-0.3	19947*	?
CCCn1nnnc1-c1ccc(Cl)cc1	-1.4	2.3	-3.5	19416*	-0.1
Cc1ccc(-n2nnc3c(=O)n(Cc4ccccc4C)cnc32)cc1	-11.1	-19.0	-16.7	4392	0.3
SMILES	Anthrax LF inh2	MazF activator	BoNT F protease	Autofluor counter	BoNT A protease
CC(C)(C)OC(=O)C[C@@H]1C/C=C\C[C@H](CC(=O)NCCO)C(=O)N[C@@H](Cc2ccccc2)COC1=O	3.2	-1.4	-2.3	4179	0.1
COc1ccc2c(c1)C(c1cccs1)=NNC(c1ccncc1)=N2	-6.7	241.5*	0.3	4054	1.3
CC(=O)c1cccc(N(CC(=O)N2CCCCC2)S(C)(=O)=O)c1	-2.4	6.6	0.3	24555*	?
C/C(=N\NS(=O)(=O)c1ccc(Cl)c([N+](=O)[O-])c1)c1ccc(C)o1	2.6	4.0	1.0	3900	-0.3
CC(C)C[C@H]1CN(CCCC[C@H]2CNC(=O)C(=O)N2CCc2ccc(O)cc2)C(=O)C(=O)N1CCc1ccc(O)cc1	10.4	/	8.3	5593	0.7
O=C(c1ccccc1)c1ccc(OCC(O)CN2CCCCC2)cc1 (stereo not given)	-3.3	-1.8	5.9	4223	-1.1
COc1cc2ccccc2cc1C(=O)N1CC(C)CC(C)C1 (stereo not given)	0.5	-12.7	-0.3	?	1.4
NC(=O)N/N=C/c1sc(N2CCCCC2)nc1-c1cccs1	-9.6	9.2	-17.3	4855	4.9
COc1ccc(/C=C/C(=O)N(CC(C)C)CC(C)C)cc1Br	-3.4	-4.8	2.8	21487*	?
Clc1cccc(/C(Cc2nc3ccccc3[nH]2)=N\Nc2ccccc2)c1	-2.3	60.7*	-12.4	1985	-1.3
O=C(Nc1ccc2[nH]c(=O)[nH]c2c1)c1cccc([N+](=O)[O-])c1	10.1	4.0	?	4294	2.0
CCCCC(=O)NC(=S)Nc1ccccc1C(=O)Nc1ccccc1	-8.8	4.3	14.6	17346*	?
Cc1ccc(S(=O)(=O)N(CCCc2c(C)nc[nH]c2=O)c2ccccc2)cc1	-6.7	3.2	0.0	3710	-0.5
CSc1nc2ncncc2[nH]1	-2.3	1.0	-13.2	3583	0.1
CSc1ccc(CN2CCC2(C)C(=O)NCc2ccc3c(c2)OCO3)cc1 (stereo not given)	-6.5	/	2.6	3951	-0.8
Cc1cccc(-n2c(CCn3nc(C)c([N+](=O)[O-])c3C)n[nH]c2=S)c1	-2.6	-1.5	0.3	16467*	-0.7
CCS(=O)(=O)N1CCCC(C(=O)NCCc2ccc(C)cc2)C1 (stereo not given)	-3.5	1.7	-4.8	9619	-1.3
COc1ccccc1N1CCN(C(=O)CSc2nc(C)c(C)c(=O)[nH]2)CC1	0.6	-3.2	-4.4	4485	-0.6
Cn1c(-c2ccc3c(c2)OCO3)cnc1NC(=O)CCC(=O)NCCc1ccccc1	-2.0	4.6	0.1	22472*	1.1
Cn1c(=O)[nH]c(=O)c2c1nc(CN1CCN(c3cccc(Cl)c3)CC1)n2CCN1CCOCC1	2.6	12.8	7.6	20987*	?
O=C(N/N=C/c1ccc(-c2ccc(S(=O)(=O)Nc3ncccn3)cc2)o1)c1cc2ccccc2cc1O	3.1	-2.8	6.1	3223	0.2
Cc1nn(-c2ccc(F)cc2)c2sc(C(=O)N3CCCCCC3)cc12	0.3	-1.0	-4.4	3283	1.6
O=C(COc1ccc(S(=O)(=O)NC2CCCCC2)cc1Cl)N1CCN(c2ccccc2)CC1	-2.7	-1.8	5.2	22544*	?
c1ccc(CN2CN=C(Nc3nc4ccccc4s3)NC2)cc1	-2.5	55.5*	0.5	16724*	-0.5
Cc1ccccc1/C(N)=N/OC(=O)/C=C/c1ccccc1	-3.8	6.7	0.0	22804*	1.4
Cc1nnsc1C(=O)N1CCCC1(C)C(=O)O (stereo not given)	-5.4	/	1.0	3883	-0.9
CCOc1ccc(S(=O)(=O)Nc2nc3ccccc3nc2-n2ccc(=NC(=O)c3cccs3)cc2)cc1	-1.5	29.7	4.6	2291	1.2
COc1cc(CN2CCCC(C)C2)cc([N+](=O)[O-])c1O (stereo not given)	0.5	-17.4	-1.7	23731*	0.0

Source: PubChem BioAssay
